# ChEMBL document CHEMBL4513146, “CO-ADD screening of Karazin Kharkiv National University (Ukraine) compounds”
# Results with a measured potency or affinity are listed apart.
# Test system: Escherichia coli
# Conditions: Concentration 32 ug.mL-1;; ASSAY_TEST Inhibition of Bacterial Growth; detection method Absorption (OD600); MEDIA CAMHB; plate type 384well; NBS; CORNING #3640; time 18 hr
row,Compound,Inhibition [%]
1,Cc1cccc(C)c1NC(=O)Cn1nc2ccc(SCc3ccc(Cl)cc3)nn2c1=O,-13.3
2,Cc1cccc(NC(=O)Cn2nc3ccc(SC(C)(C)C)nn3c2=O)c1,-1.06
3,CCc1nnc2c(SCC(=O)Nc3ccc(C)cc3Br)nc3ccccc3n12,-2.07
4,COc1cccc(-n2ccn3c(SCc4ccc(C)cc4)nnc3c2=O)c1,-4.39
5,Cc1ccc(-c2ccc3nn(CC(=O)N4CCN(c5ccc(F)cc5)CC4)c(=O)n3n2)cc1C,-8.27
6,O=C(Cn1nc2c3sccc3ncn2c1=O)Nc1ccc2c(c1)OCO2,-14.29
7,Cc1ccc(-n2ccn3c(=O)n(Cc4cccc(F)c4)nc3c2=O)cc1C,-8.8
8,COc1ccc(-c2cc3c4nnc(CCC(=O)NCc5ccc(OC)c(OC)c5)n4ccn3n2)cc1,-5.17
9,COc1ccc(CNC(=O)CSc2nnc3c4cc(-c5ccc(C)cc5)nn4ccn23)cc1,-3.09
10,O=c1n(Cc2nc(-c3ccc(F)cc3)no2)nc2ccc(-c3ccccc3)nn12,-3.67
11,COc1cccc(Cn2nc3n(CCC(=O)NC4CCCCC4)c(=O)c4ccccc4n3c2=O)c1,-3.05
12,CC(C)NC(=O)CSc1nnc2c(=O)n(Cc3ccc(F)cc3)ccn12,-7.51
13,COc1ccc(OC)c(NC(=O)Cn2nc3c4cc(-c5ccc(F)cc5)nn4ccn3c2=O)c1,-2.37
14,Cc1ccc(Oc2nccn3c(=O)n(CC(=O)Nc4ccc(Br)cc4F)nc23)cc1,-0.38
15,CN(C(=O)Cn1nc2n(Cc3ccco3)c(=O)c3sccc3n2c1=O)c1ccccc1,-5.3
16,CCCCOc1ccc(-c2cc3c4nnc(SCC(=O)Nc5ccccc5Cl)n4ccn3n2)cc1,-3.41
17,O=C(Cn1nc2c(N3CCOCC3)nccn2c1=O)Nc1cccc(C(F)(F)F)c1,-2.32
18,Cc1ccccc1CN(c1ccc(Cl)cc1)S(=O)(=O)c1cccn2c(C)nnc12,1.89
19,O=C(CSc1nc2ccccc2n2cnnc12)Nc1ccc2c(c1)OCO2,-3.46
20,CC(C)c1nnc2c(SCC(=O)Nc3ccc(Br)cc3)nc3ccccc3n12,1.75

row,Compound,Inhibition [%]
1,Cc1cc2nn(CC(=O)Nc3ccc(F)cc3F)c(=O)n2c(Nc2ccc(F)c(C)c2)n1,-5.59
2,COc1ccccc1-n1ccn2c(SCc3ccc(Cl)cc3)nnc2c1=O,-9
3,COc1ccc(NC(=O)Cn2nc3cc(C)nc(Nc4cc(C)cc(C)c4)n3c2=O)cc1,-1.23
4,Cc1ccc(CN(c2cccc(F)c2)S(=O)(=O)c2ccc3nnc(C)n3c2)cc1,-15.84
5,CC(C)(C)S(=O)(=O)c1ccc2nn(CC(=O)Nc3ccc(Br)cc3)c(=O)n2n1,-5.05
6,O=S(=O)(c1ccc2nncn2c1)N(Cc1ccccc1)c1ccc(F)c(F)c1,-6.68
7,Cc1ccccc1CSc1nnc2c(=O)n(-c3ccc(F)c(F)c3)ccn12,-1.52
8,COc1cccc(-n2ccn3c(SCC(=O)c4cccc(Cl)c4)nnc3c2=O)c1,0.66
9,CC(=O)c1ccc(NC(=O)Cn2nc3ccc(-c4ccc(C)c(C)c4)nn3c2=O)cc1,-4.24
10,O=c1c2sccc2n2c(=O)n(Cc3cccc(Br)c3)nc2n1Cc1cccs1,-23.42
11,CCCCOc1ccc(-c2cc3c4nnc(SCC(=O)Nc5c(C)cccc5C)n4ccn3n2)cc1,-10.46
12,Cc1nnc2c(S(=O)(=O)N(Cc3ccccc3)c3ccc(C(C)C)cc3)cccn12,-2.4
13,Cc1nnc2ccc(S(=O)(=O)N(Cc3cccc(F)c3)c3ccc(F)c(F)c3)cn12,-12.6
14,O=C(Cn1nc2c(Oc3ccc(Cl)cc3)nccn2c1=O)Nc1ccc2c(c1)OCO2,-7
15,Cc1cc(C)cc(NC(=O)Cn2nc3c4cc(-c5ccc(C)c(C)c5)nn4ccn3c2=O)c1,-4.98
16,Cc1cc(Nc2ccc(F)cc2)nc2nn(Cc3cccc(C#N)c3)c(=O)n12,-11.43
17,CCc1ccc(N(Cc2ccccc2F)S(=O)(=O)c2cccn3c(CC)nnc23)cc1,1.03
18,Cc1nnc2c(=O)n(CC(=O)NC3CCCC3)c3ccccc3n12,-6.29
19,CCc1ccc(NC(=O)Cn2nc3n(Cc4ccco4)c(=O)c4sccc4n3c2=O)cc1,-6.35
20,Cc1ccc(C)c(Cn2nc3n(CC(C)C)c(=O)c4sccc4n3c2=O)c1,1.72
